TDP1 block: TDP1 (human) enzyme inhibition; Q9NUW8; recombinant TDP1, AlphaScreen DNA substrate cleavage; Potency, µM (doses to about 130 µM), for inactives: top-dose activity change, negative = inhibition, actives largely listed as inhibitors; 0.28% of 350,000 active; AID 485290; also: potency is read from the fitted curve at half-maximal effect; nearly all actives have a fitted effect of over 40% in size
Target sequence (Q9NUW8 whole entry, looked up): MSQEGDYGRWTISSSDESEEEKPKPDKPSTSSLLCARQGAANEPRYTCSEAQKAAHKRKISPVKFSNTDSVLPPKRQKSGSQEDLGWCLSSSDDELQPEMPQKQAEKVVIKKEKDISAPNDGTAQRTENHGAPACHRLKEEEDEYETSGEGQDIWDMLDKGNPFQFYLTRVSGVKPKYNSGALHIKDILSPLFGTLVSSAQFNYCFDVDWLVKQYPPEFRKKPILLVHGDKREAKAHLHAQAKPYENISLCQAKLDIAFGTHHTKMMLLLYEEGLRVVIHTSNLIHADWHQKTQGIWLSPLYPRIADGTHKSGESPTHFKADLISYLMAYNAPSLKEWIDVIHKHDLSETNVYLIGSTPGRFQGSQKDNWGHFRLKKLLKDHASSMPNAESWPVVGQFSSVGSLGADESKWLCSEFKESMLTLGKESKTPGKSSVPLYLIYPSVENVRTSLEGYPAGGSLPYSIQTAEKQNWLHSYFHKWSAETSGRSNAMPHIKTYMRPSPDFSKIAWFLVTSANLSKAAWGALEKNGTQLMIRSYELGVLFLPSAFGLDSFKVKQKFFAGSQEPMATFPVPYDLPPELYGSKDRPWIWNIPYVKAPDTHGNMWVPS
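Tdp1 1 nM final; 15 min RT w/ cpd; substrate 15 nM, 5 min; beads 10 ug/ml, 10 min; AlphaScreen read. Neg ctrl: no enzyme.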
IL1B secr inh: inhibitors of inflammasome signaling (IL-1 beta secretion). 4.7% of 360,000 active. activity change, % at 57.5 µM. THP-1 LPS/ATP IL-1B secretion, AlphaLISA, 16 h; stronger effect = lower value; in the data active = activity change below about -50%; inconclusive = mostly about -30% to -49%
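THP-1 cells pretreated 1 hr with compounds (up to 57.5 uM final), then stimulated with LPS (250 ng/mL final) plus ATP (1.25 mM final); secreted IL-1B measured by AlphaLISA after 16 hr, decreased signal indicating inhibition.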
TDP1 cell noCPT: qHTS for Inhibitors of human tyrosyl-DNA phosphodiesterase 1 (TDP1): qHTS in cells in absence of CPT; DT40 Tdp1-/- hTDP1 cells, no CPT, ATP luminescence, 48 h; Potency, µM (top dose mostly 46.2 µM), without a hit: top-dose activity change, negative = growth inhibition, actives largely listed as inhibitors; 15% of 420,000 active; also: potency is read from the fitted curve at half-maximal effect; nearly all actives have a fitted effect of over 55% in size
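Camptothecin absent (DMSO only). Human TDP1-complemented DT40 knockout cells, 400 cells/well, 37 °C for minimum 48 hr; ATP measured via CellTiter-Glo, 30 min dark incubation, luminescence.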
CtBP-E1A inh: CtBP/E1A binding inhibition | 0.49% of 340,000 active | activity change, % (concentration not given with the values) | AID 651724 | AlphaScreen GST-E1A/His-CtBP binding, 1536-well; stronger effect = lower value; in the data active = activity change below about -65%; inconclusive = mostly about -30% to -63%
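AlphaScreen with 125 nM GST-E1A and 125 nM His-CtBP (5X stocks) in Tris pH 8.0, 300 mM NaCl, BSA, Tween 20, TCEP. Compounds preincubated 2 h at 37 deg C, then glutathione donor/nickel acceptor beads added for 1 h at 37 deg C in dark.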
Six1-Eya2 blk: blocks human Six1 binding to Eya2; Q15475+O00167; AlphaScreen GST-Six1/His-Eya2 binding, biochemical; stronger effect = lower value; activity change, % (test concentration not listed); 0.56% of 360,000 active; AID 651725; in the data active = activity change below about -65%; inconclusive = mostly about -30% to -63%
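Homogeneous AlphaScreen proximity assay pairing GST-Six1 with His-tagged Eya2 (added as 5X mix: 250 nM and 500 nM) in 50 mM Tris pH 8.0, 300 mM NaCl, 1 mM TCEP. Glutathione donor and nickel acceptor beads; 1 h, 37 °C, dark.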
TDP1 cell CPT: growth inhibition of DT40 Tdp1-/-;hTDP1 cells with camptothecin (screen for TDP1 inhibitors); Potency, µM (top dose mostly 46.2 µM), without a hit: top-dose activity change, negative = growth inhibition, actives largely listed as inhibitors; chicken DT40 Tdp1-/-;hTDP1 cells + 20 nM CPT, ATP luminescence, 48 h; 12% of 420,000 active; AID 686979; also: potency is read from the fitted curve at half-maximal effect; nearly all actives have a fitted effect of over 55% in size
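Chicken DT40 Tdp1-/- cells complemented with human TDP1, 400 cells/well, exposed to compounds plus 20 nM camptothecin for at least 48 h at 37 C; viability read as ATP content by CellTiter-Glo luminescence.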
Starred values were filed as active, the others as inactive; ? = inconclusive; . = no result given; [ ] = dose if it differs, or a comment. Rows were chosen to be rich in hits. Some 18% of all compounds tested hit in one or more screens of this group. Unless noted, calls follow the shape of the dose curve; as a rule, active = well fitted curve in the direction sought with a large enough effect; inconclusive = small, poorly fitted or top-dose-only effect, or another doubt; inactive = no such curve, though single readings can be large; an effect the other way counts as inactive or inconclusive. % is scaled to controls: 0 for no effect and ±100 for the full control effect.

SMILES	TDP1 block	IL1B secr inh	TDP1 cell noCPT	CtBP-E1A inh	Six1-Eya2 blk	TDP1 cell CPT
Cc1ccc(Cn2ccc(NC(=O)c3cc(C4CC4)on3)n2)cc1	.	-2.4	2.3%	-3.1	5.5	-13.7%
COC(=O)C(C(=O)OC)C(C[N+](=O)[O-])c1ccc(OC)c(OC)c1 (centres undefined)	0.0%	52.9	?	0.8	0.8	-23.9%
O=C(COC(=O)c1cnccn1)NCc1ccccc1	2.9%	-6.1	12.8%	-1.3	1.1	-1.1%
COc1ccccc1NS(=O)(=O)c1ccc(N2CCOCC2)c(NC(=O)c2ccco2)c1	2.7%	2.4	-29.3%	2.2	-6.9	-3.8%
O=C(O)c1ccccc1CSC1=NCCS1	0.6%	6.7	-0.5%	.	1.6	-9.3%
O=C(O)c1ccc(C=NN=C2c3ccccc3-c3ccccc32)cc1	.	16.1	-21.6%	-18.0	-26.1	?
O=c1[nH]c(-c2ccccc2F)nc2c1sc(=S)n2Cc1ccccc1	5.6%	46.3	?	.	14.0	?
COc1ccc(N(C)S(=O)(=O)c2cccc(C(=O)Nc3ccc4c(c3)OCCO4)c2)cc1	3.5%	-14.4	14.6µM*	-13.5	-14.3	16.4µM*
COc1ccc(OC)c2cc3ccccc3cc12	.	0.0	0.92µM*	-11.5	-19.8	0.731µM*
COc1cc(O)c(C=NN2C(=O)CSC2=S)c(OC)c1	.	33.6	23.1µM*	?	-87.2*	20.6µM*
COc1cc(-c2cc3nc(C)c(C)c(=O)n3[nH]2)cc(OC)c1OC	1.0%	-26.2	-40.3%	10.2	-21.0	-9.0%
COc1ccc(NC(=O)c2c(NCc3cccc(F)c3)sc3c2CCCC3)c(OC)c1	7.6%	.	?	.	.	?
O=C(CCOc1ccccc1)Nc1ccccc1	-2.0%	23.4	6.6%	12.2	2.1	21.5%
Cc1cc(C)cc(NC(=O)c2cnn(-c3ccc(C)c(C)c3)c2C2CCNCC2)c1	7.4%	.	?	.	.	?
O=C1C(=O)N(Cc2ccncc2)C(c2cccc(O)c2)/C1=C(\O)c1ccc2c(c1)OCCO2 (centres undefined)	7.0%	1.6	4.3%	-7.1	2.1	4.5%
NC(=S)N=Nc1c(O)[nH]c2cc(F)c(F)cc12	2.8%	0.0	?	-71.5*	-65.2*	-10.3%
CCOC(=O)c1sc(NC(=O)CSc2nc3c(cc2C#N)CCCCCC3)c(C#N)c1C	3.9%	28.1	25.9µM*	46.3	0.9	16.4µM*
CCCC(C(=O)NCc1cccc(Cl)c1)N1Cc2ccccc2C1=O (centres undefined)	1.2%	.	11.6µM*	.	.	?
Cc1c(NC(=O)Nc2ccc(Cl)c(C(F)(F)F)c2)c(=O)n(-c2ccccc2)n1C	2.1%[12.3 µM]	.	-20.9%	.	.	-25.2%
NC(=O)c1ccnc2c(O)cccc12	0.2%	.	.	.	.	.
CCOC(=O)C1CCN(c2ccccc2CN2CCN(c3ccccc3OCC)CC2)CC1	.	6.2	?	-1.7	3.8	?
CCCCCCN1C(=O)CC(NC(=O)OCC2c3ccccc3-c3ccccc32)C/C=C\C1C(C)C (centres undefined)	-0.9%[56.1 µM]	-4.5	14.6µM*	0.1	-3.5	23.1µM*
Cc1ccc(-n2c(SCc3ccc([N+](=O)[O-])cc3)nc3ccccc3c2=O)cc1	6.4%	5.5	?	4.6	-0.5	?
Nc1ncnc2c1ncn2[C@@H]1O[C@H](CNCc2ccccc2)[C@@H](O)[C@H]1O	0.4%	6.3	-19.9%	9.4	-3.6	-27.4%
O=C(O)CCN1C(=O)c2ccc(NC(=O)Cc3ccc(Cl)cc3)cc2C1=O	.	16.7	14.2%	5.0	-1.1	14.0%
SMILES	TDP1 block	IL1B secr inh	TDP1 cell noCPT	CtBP-E1A inh	Six1-Eya2 blk	TDP1 cell CPT
CSc1nc2c([nH]1)c(=S)n(C)c(=O)n2C	.	-19.5	5.17µM*	-5.9	-2.8	5.8µM*
COc1ccc(N(C(=O)c2ccc(C)cc2)S(=O)(=O)c2ccc(Cl)cc2)cc1	1.9%[2.28 µM]	.	?	.	.	?
CCOC(=O)c1cccc(NC(=O)CC2C(=O)N(c3ccc(C)cc3)C(=O)N2Cc2cccc(OC)c2)c1 (centres undefined)	8.5%	.	?	.	.	18.4µM*
CCOCCCNC(=O)/C(C#N)=C/c1ccc([N+](=O)[O-])o1	4.8%	-110.8*	1.84µM*	3.6	6.5	1.3µM*
COc1ccc(NC2=Nc3cccc4cccc2c34)cc1	1.2%	-7.6	25.9µM*	-25.0	?	?
CCOC(=O)Cn1cnc2onc(-c3ccc(F)cc3)c2c1=O	1.3%	.	0.5%	.	.	-2.4%
CCOC(=O)c1ccccc1NC(=O)CN1C(=O)CC(c2ccccc2)Sc2ccccc21 (centres undefined)	-2.0%	.	.	.	.	.
CCOc1ccc(NC(=S)c2ccc3ccccc3n2)cc1	4.5%	15.5	?	.	-2.0	?
CC(C)CCC(C(=O)NC(C)c1ccccc1)C(=O)NC(C)c1ccccc1 (centres undefined)	.	23.8	-4.8%	-3.6	6.5	1.5%
COc1cc(NC(=O)c2cc(-c3cccc(OC)c3)n[nH]2)cc(OC)c1	5.6%	.	20.6µM*	.	.	14.6µM*
Cc1cccc(-c2cc3nc(C)cc(N4CC(C)CC(C)C4)n3n2)c1 (centres undefined)	6.7%	39.3	16.4µM*	-2.1	-3.2	16.4µM*
Cc1ccc(Cn2c(S(=O)(=O)O)nc3ccccc32)cc1	3.1%	29.9	-4.3%	-1.1	3.0	-1.9%
CN1C(=O)/C(=C/c2ccc(OCc3ccc(F)cc3)cc2)N(C)C1=S	0.2%	-8.2	-29.8%	-10.3	13.5	-28.3%
CCCCOc1ccc(S(=O)(=O)Nc2cccnc2)cc1	1.5%	-17.0	10.3µM*	10.0	3.7	9.2µM*
COc1ccc(/C=N/n2cnc3c([nH]c4ccc(F)cc43)c2=O)cc1CN1CCCC1	-5.1%	32.7	3.26µM*	-13.6	-11.4	5.17µM*
O=C(NCC1CCCO1)C(c1cccs1)N(Cc1ccccc1Cl)C(=O)c1ccc(-c2ccccc2)[nH]1 (centres undefined)	7.9%	?	23.1µM*	-9.3	-25.8	?
CCc1ccc2nc(N(CCN(C)C)C(=O)/C=C/c3cccs3)sc2c1	8.7%	-81.0*	?	.	0.8	?
CCN(CC(=O)Nc1ccc(NC(C)=O)cc1)C(=O)c1cn(-c2ccccc2)nc1-c1cccs1	0.2%	-9.8	?	-1.0	3.7	-20.1%

Screening data from PubChem BioAssay.
